# Measured values reported in PubChem BioAssay (NCATS).
# “And” between values parts separate entries of the source, which are not always exact repeats. Equal values may be shown once. Inconclusive results are not listed. The source made the active and inactive calls. Calls come from the whole dose curve; as a rule, active = well fitted curve in the direction sought with a large enough effect; inconclusive = small, poorly fitted or top-dose-only effect, or another doubt; inactive = no such curve, though single readings can be large; an effect the other way counts as inactive or inconclusive.
# Tests used:
# [1] = Quantitative highthroughput screen to assess conditional lethalithy of NOMO1 cells grown in RPMI1640 with dialyzed fetal bovine serum (RPMI+ds) (AID 1963877); note: nearly all actives have a fitted effect of over 30% in size;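 for viability: series mostly up to about 46 µM; 100% = DMSO control wells and 0% = empty wells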
# Outline: (§1)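 Each medium arm—HPLM with 10% dialyzed FBS, or RPMI1640 with 5 mM glucose and 10% untreated or dialyzed FBS—was screened against an 11-point, 3-fold compound titration for 48 h at 37 °C, with CellTiter-Glo luminescence as endpoint.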
# [2] = Quantitative highthroughput screen to assess conditional lethalithy of NOMO1 cells grown in Human Plasma-Like Medium with dialyzed fetal bovine serum (HPLM+ds) (AID 1963878); note: nearly all actives have a fitted effect of over 35% in size;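 for viability: 100% = DMSO wells and 0% = empty wells on each plate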
# Outline: as §1
# [3] = Quantitative highthroughput screen to assess conditional lethalithy of P12 Ichikawa cells grown in Human Plasma-Like Medium with dialyzed fetal bovine serum (HPLM+ds) (AID 1963879); settings: Potency: viability; note: nearly all actives have a fitted effect of over 35% in size; for viability: series mostly up to about 46 µM
# Outline: as §1
# [4] = Quantitative highthroughput screen to assess conditional lethalithy of P12 Ichikawa cells grown in RPMI1640 with dialyzed fetal bovine serum (RPMI+ds) (AID 1963880); settings: Potency: P12-Ichikawa viability; note: nearly all actives have a fitted effect of over 35% in size;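 for viability: 100% = DMSO wells and 0% = empty wells on each plate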
# Outline: as §1
# [5] = Quantitative highthroughput screen to assess conditional lethalithy of P12 Ichikawa cells grown in RPMI1640 with untreated serum (RPMI+s) (AID 1963881); settings: Potency: viability; note: nearly all actives have a fitted effect of over 35% in size;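 for viability: series mostly up to about 46 µM; 100% = DMSO wells and 0% = empty wells without cells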
# Outline: as §1
# [6] = Cellular viability qHTS for adrenocortical cancer (ACC) cell line SW-13 (AID 1963989); settings: SW-13 ACC cells viability, CellTiter-Glo, 48 h; activity (max response): stronger effect = lower value; note: nearly all actives have a fitted effect of over 65% in size;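 for activity (max response): cells grown in serum-free medium with ITS supplement; % is set by controls: 0 for no effect and ±100 for the full control effect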
# Outline: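 Here, serum-free SW-13 cultures were dosed up to 46 uM. Following 48 h, ATP-dependent luminescence (CellTiter-Glo) reported viable cells, and logistic modeling produced IC50 values.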
# [7] = Cellular viability qHTS for adrenocortical cancer (ACC) cell line NCI-H295R (AID 1963990); note: nearly all actives have a fitted effect of over 60% in size
# Outline: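 Viability of NCI-H295R after 48 h of treatment (final up to 46 uM) measured through cellular ATP luminescence.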
# [8] = Quantitative highthroughput screen to assess conditional lethalithy of SEM cells grown in Human Plasma-Like Medium with dialyzed fetal bovine serum (HPLM+ds) (AID 1963882); note: nearly all actives have a fitted effect of over 35% in size; for viability: series mostly up to about 46 µM
# Outline: as §1
# [9] = Quantitative highthroughput screen to assess conditional lethalithy of SEM cells grown in RPMI1640 with unreated serum (RPMI+s) (AID 1963883); note: nearly all actives have a fitted effect of over 35% in size;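 for viability: 100% = DMSO wells and 0% = empty wells without cells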
# Outline: as §1
# [10] = Quantitative highthroughput screen to assess conditional lethalithy of SEM cells grown in RPMI1640 with dialyzed fetal bovine serum (RPMI+ds) (AID 1963884); note: nearly all actives have a fitted effect of over 35% in size;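 for viability: series mostly up to about 46 µM; 100% = DMSO control wells and 0% = empty wells without cells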
# Outline: as §1
# Potency is the fitted concentration of half-maximal effect.
compound,measurement,setting,value
O=[N+]([O-])c1ccc(Nc2ccccc2-c2ccccc2)c2nonc12,Potency,[1],inactive
same,Potency,[2],inactive
same,Potency,[3],inactive
same,Potency,[4],inactive
same,Potency,[5],inactive
same,Potency,[6],8.91 µM (active)
same,Potency,[7],11.2 µM (active)
NC(=O)NN=Cc1ccc([N+](=O)[O-])o1,Potency,[1],inactive
same,Potency,[3],inactive
same,Potency,[4],inactive
same,Potency,[5],inactive
same,Potency,[8],inactive
same,Potency,[9],inactive
same,Potency,[10],inactive
C=CC[C@@H]1C=C(C)C[C@H](C)C[C@H](OC)[C@H]2O[C@@](O)(C(=O)C(=O)N3CCCC[C@H]3C(=O)O[C@H](C(C)=C[C@@H]3CC[C@H](O)[C@H](OC)C3)[C@@H](C)[C@@H](O)CC1=O)[C@@H](C)C[C@@H]2OC,Potency,[2],4.18 µM (active)
same,Potency,[4],6.62 µM (active)
same,Potency,[5],6.62 µM (active)
same,Potency,[8],3.32 µM (active)
same,Potency,[9],1.48 µM (active)
CC(C)NC[C@@H](C(=O)N1CCN(c2ncnc3c2[C@H](C)C[C@H]3O)CC1)c1ccc(Cl)cc1,Potency,[2],14.8 µM (active)
same,Potency,[8],0.296 µM (active)
same,Potency,[9],0.296 µM (active)
same,Potency,[10],0.296 µM (active)
O=C(Cc1cccc(OC(F)(F)F)c1)Nc1ccc(CCCCc2nnc(NC(=O)Cc3ccccn3)s2)nn1,Potency,[2],inactive
same,Potency,[3],inactive
same,Potency,[8],0.0524 µM (active)
same,Potency,[7],inactive
CCC1=C[C@@H]2CN(C1)Cc1c([nH]c3ccccc13)[C@@](C(=O)OC)(c1cc3c(cc1OC)N(C)[C@@H]1[C@@](O)(C(=O)OC)[C@H](OC(C)=O)[C@]4(CC)C=CCN5CC[C@]31[C@@H]54)C2,Potency,[1],0.0743 µM (active)
same,Potency,[5],0.0209 µM (active)
same,Potency,[8],0.059 µM (active)
same,Potency,[9],0.0209 µM (active)
O=c1cc(-c2ccccc2)oc2cc(O)cc(O)c12,Potency,[2],23.5 µM (active)
same,Potency,[3],26.4 µM (active)
same,Potency,[4],23.5 µM (active)
same,Potency,[5],20.9 µM (active)
same,Potency,[9],11.8 µM (active)
same,Potency,[10],16.6 µM (active)
Clc1ccc2ncc(-c3cccc(NC4CNC4)n3)n2c1,Potency,[2],20.9 µM (active)
same,Potency,[5],23.5 µM (active)
same,activity (max response),[6],12.3% (inactive)
same,Potency,[7],inactive
O=c1c(O)c(-c2cc(O)c(O)c(O)c2)oc2cc(O)cc(O)c12,Potency,[2],inactive
same,Potency,[3],inactive
same,Potency,[4],inactive
same,Potency,[5],inactive
same,Potency,[8],inactive
same,Potency,[9],inactive
same,Potency,[10],inactive
same,activity (max response),[6],-0.163% (inactive)
Cc1cnn(C)c1C(=O)Nc1cc(Nc2ccc3c(C=Cc4ccccn4)n[nH]c3c2)ccc1F,Potency,[2],16.6 µM (active)
same,Potency,[3],20.9 µM (active)
same,Potency,[8],2.96 µM (active)
same,Potency,[9],3.72 µM (active)
same,Potency,[10],2.64 µM (active)
C[C@@H]1C[C@H]2[C@@H]3CCC4=CC(=O)C=C[C@]4(C)[C@@]3(F)[C@@H](O)C[C@]2(C)[C@@]1(O)C(=O)CO,Potency,[1],inactive
same,activity (max response),[6],6.21% (inactive) and 9.17% (inactive)
same,Potency,[7],inactive
Oc1ccc(C=Cc2cc(O)cc(O)c2)cc1,Potency,[2],14.8 µM (active)
same,Potency,[9],11.8 µM (active)
same,Potency,[10],20.9 µM (active)
CC(C)[N+]1(C)[C@@H]2CC[C@H]1CC(OC(=O)C(CO)c1ccccc1)C2 (stereo partly drawn),Potency,[2],13.2 µM (active)
same,Potency,[8],9.35 µM (active)
NNCCc1ccccc1,Potency,[1],inactive
same,Potency,[3],inactive
same,Potency,[5],inactive
same,Potency,[7],inactive
Nc1nc(F)nc2c1ncn2[C@@H]1O[C@H](COP(=O)(O)O)[C@@H](O)[C@H]1O,Potency,[2],9.35 µM (active)
same,Potency,[8],1.48 µM (active)
same,Potency,[10],1.87 µM (active)
Cc1nnc(C(C)C)n1C1C[C@H]2CC[C@@H](C1)N2CC[C@H](NC(=O)C1CCC(F)(F)CC1)c1ccccc1 (stereo partly drawn),Potency,[3],16.6 µM (active)
COCCCCC(=NOCCN)c1ccc(C(F)(F)F)cc1,Potency,[2],18.7 µM (active)
CC(C)N(C[C@H]1O[C@@H](n2cnc3c(N)ncnc32)[C@H](O)[C@@H]1O)C1CC(CCc2nc3ccc(C(C)(C)C)cc3[nH]2)C1 (stereo partly drawn),Potency,[2],5.88 µM (active)
same,Potency,[3],1.05 µM (active)
same,Potency,[4],3.71 µM (active)
same,Potency,[9],1.05 µM (active)
same,Potency,[10],11.7 µM (active)
same,activity (max response),[6],7.65% (inactive)
same,Potency,[7],inactive
CCC(=O)NC[C@H](Cc1ccc(OCCc2nc(-c3ccccc3)oc2C)cc1)NC(C)=CC(=O)c1ccc(C(F)(F)F)cc1,Potency,[3],10.5 µM (active)
same,Potency,[4],16.6 µM (active)
same,Potency,[5],16.6 µM (active)
CC1=C(C(=O)Nc2cc3cn[nH]c3cc2F)C(c2ccc(C(F)(F)F)cc2)CC(=O)N1 (stereo not drawn),Potency,[2],11.8 µM (active)
same,Potency,[5],10.5 µM (active)
same,activity (max response),[6],5.03% (inactive)
same,Potency,[7],inactive
CCC[C@H](NC(=O)C(C#N)=Cc1cccc(Br)n1)c1ccccc1,Potency,[2],20.9 µM (active)
same,Potency,[4],26.4 µM (active)
CN(C)C(=N)N=C(N)N,Potency,[3],26.4 µM (active)
